High-throughput results: PubChem, University of Kansas High Throughput Screening Laboratory
mHTT CaM bind – mutant huntingtin-calmodulin interaction inhibitors – biochemical, AlphaScreen, primary screen; P42858; hit rate 3.6% among 190,000; AlphaScreen His-mHTT/GST-CaM binding, luminescence; inhibition, % at 15 µM
Pf apPOL inh – Pf-apPOL inhibitors, biochemical, fluorescence; Plasmodium falciparum apicoplast DNA polymerase (apPOL); Recombinant Pf-apPOL, molecular beacon fluorescence, 1.5 h; inhibition, % at 10 µM; hit rate 0.25% among 210,000
Large screens that a line does not name were inactive; ! = a repeat was not active. An excerpt weighted towards active compounds, which were near 3.6% of everything screened. No stated cut-off is given here; in the data, active means inhibition above about 50%; inactive means the rest.

OCc1nc2ccccc2n1Cc1ccc(Br)cc1	none
CCn1cc2c(c1-c1ccc(OC)cc1)c(=O)n(C)c(=O)n2C	Pf apPOL inh 54
O=C(c1cccc(F)c1)N1CCC(n2nc(-c3ccsc3)ccc2=O)CC1	mHTT CaM bind 95
CN(CC(=O)NC1CCCC1)S(=O)(=O)c1ccc2[nH]c3c(c2c1)CCCC3	none
Cc1c(C(=O)NCc2ccccn2)oc2ccc(S(=O)(=O)N3CCOCC3)cc12	none
Cc1c(C=O)c(C=O)c(C)n1-c1ccc(N(C)C)cc1	none
CC(=O)c1cccc(NS(=O)(=O)c2ccc3[nH]c4c(c3c2)CCCC4)c1	mHTT CaM bind 84
CC(C)N1CC(C(=O)Nc2ccc(Br)cc2)CC1=O (configuration not stated)	none
COc1ccc2[nH]cc(CCNC(=O)CC3CCN(C(=O)C4CCCCC4)CC3)c2c1	none
COc1cc(-c2noc(C)c2-c2ccc(N(C)C)nc2)cc(OC)c1OC	none
C=CCCC(=O)N1CCC2(CC1)OCCS2	none
O=C(Nc1c2c(nn1-c1ccc(Cl)cc1)CS(=O)(=O)C2)C1CCCC1	none
O=C(O)c1cc(Br)cc2c1NC(c1ccc(F)cc1)C1CC=CC21 (configuration not stated)	mHTT CaM bind 95
O=C(c1cccnc1)N1CCCC2(C1)Nc1ccccc1NC2=NCc1ccccc1 (configuration not stated)	none
Cc1ccc2oc(C(=O)Nc3c(C)cccc3C(=O)O)c(C)c2c1	none
COc1cc(/C=C2\C(=O)ON=C2C)cc(Cl)c1OCc1ccc(C)cc1	mHTT CaM bind 95
O=C(c1ccc(Cl)cc1)C(Oc1ccc(Cl)cc1)n1cncn1 (configuration not stated)	none
COc1ccc(C(C[N+](=O)[O-])c2c(C)[nH]c3ccccc23)c(OC)c1 (configuration not stated)	mHTT CaM bind 63
COc1cccc(Oc2c(C)oc3c4c(ccc3c2=O)OCN(Cc2ccccn2)C4)c1	mHTT CaM bind 100
CCN(CC)S(=O)(=O)c1cc(C(=O)Nc2ccc(C(=O)O)cc2)ccc1Cl	none
COc1ccc(C2CC(C(F)(F)F)n3nc(C(=O)N4CCSCC4)cc3N2)cc1 (configuration not stated)	none
Cc1ccc2nc3c(cc(C(=O)NCc4ccco4)c(=N)n3C3CCCC3)c(=O)n2c1	none
Cc1ccc(C2=NN(C(=O)CN3CCC(C(N)=O)CC3)C(c3ccccc3)C2)c(C)c1 (configuration not stated)	mHTT CaM bind 56.5
O=C(NC=Nc1cc([N+](=O)[O-])c(-c2ccncc2)n1-c1ccccc1)c1cccc(O)c1	mHTT CaM bind 64
COc1cccc(S(=O)(=O)Nc2ccc(Nc3cc(-n4cccn4)nc(C)n3)cc2)c1	none
O=C(COc1ccc(F)cc1F)Nc1cccc(-c2ccc(N3CCOCC3)nn2)c1	none
Cc1nc(-c2nnc(NC(=O)CCSc3ccccc3)o2)cs1	none
COc1ccc(-c2oc3c(c2C#CC(C)(C)O)C(OCCO)CC3)cc1 (configuration not stated)	none
CCc1[nH]nc(-c2ccc(OC)cc2OC)c1NC(C)=O	mHTT CaM bind 97, Pf apPOL inh 84
Cc1nc2c(C(=O)NC3CC3)cnn2c(C)c1Cc1ccccc1Cl	mHTT CaM bind 58
COc1nn(C)cc1C(=O)Nc1nnc(C2CC(=O)N(c3ccccc3)C2)o1 (configuration not stated)	mHTT CaM bind 53.6
Cc1ccc2nc3c(cc(C(=O)NCc4ccco4)c(=N)n3Cc3ccco3)c(=O)n2c1	mHTT CaM bind 66.0
Cc1ccccc1OCC(=O)N1CCCCC1	none
COCOCCn1cc(CN2CCS(=O)(=O)N(Cc3ccc(-c4ccc(Cl)cc4)cc3)C(CC(C)C)C2=O)nn1 (configuration not stated)	mHTT CaM bind 53.5
N=C1S/C(=C\c2ccc(-c3ccc(F)cc3F)o2)C(=O)N1c1nccs1	none
COc1ccccc1Nc1nc(-c2cc(C)ccc2C)cs1	none
COc1cc(Cl)c(C)cc1NC(=O)Cc1ccccc1[N+](=O)[O-]	none
Cc1ccc(N2CC(C(=O)NCc3ccc4c(c3)OCO4)CC2=O)cc1C (configuration not stated)	none
OC(COCc1ccc2c(c1)OCO2)CN1CCN(c2cccc(Cl)c2)CC1 (configuration not stated)	none
O=C1NC(=O)N(c2cccc(C(F)(F)F)c2)C(=O)/C1=C/c1ccc(O)cc1	mHTT CaM bind 52
Cc1ccc(C(=O)N2CCC(n3c(-c4ccco4)nc4cccnc43)C2)cc1F (configuration not stated)	mHTT CaM bind 72
Cc1nc2c(c(N3CCOCC3)n1)CCC2	none
COc1ccc(-c2c3c(=O)n(C)c(=O)n(C)c3cn2-c2cc(C)c(C)cc2N)cc1	Pf apPOL inh 68
COc1ccc(NCC(O)Cn2c(C)c(C)c3ccccc32)cc1 (configuration not stated)	mHTT CaM bind 57
FC(F)Oc1ccc(-c2cc3ccccn3c2)cc1	none
COc1ccc(-c2c3c(=O)n(C)c(=O)n(C)c3cn2C)cc1	Pf apPOL inh 90
COc1cc(/C=C2\C(=O)NN(c3ccc(C)c(Cl)c3)C2=O)cc(OC)c1OC	none
CC(C)(C)OC(=O)N1CCC(CNS(=O)(=O)c2ccc3c(c2)OCCO3)CC1	Pf apPOL inh 63! (no result: mHTT CaM bind)
CCC(C)NC(=O)c1ccc(CN2C(=O)COc3cc(C)ccc32)cc1 (configuration not stated)	none
Cc1ccccc1NC1=C(N2CCOCC2)C(=O)c2ccccc2C1=O	none
O=S(=O)(NCCSC1CCCCC1)c1ccc2c(c1)OCCO2	none
CC(C)(C)c1ccc(OCC(=O)Nc2ccc(-c3nc4ncccc4o3)cc2)cc1	none
COc1c(C(=O)N2CCN(c3ccccc3F)CC2)sc2cccc(F)c12	none
O=C(c1ccccc1)N1CCC(n2c(-c3ccco3)nc3cccnc32)C1 (configuration not stated)	none
COCc1[nH]nc2c1C(c1cccs1)C(C#N)=C(N)O2 (configuration not stated)	none (no result: Pf apPOL inh)
Cc1ccccc1-n1nc2c(c1NC(=O)C13CC4CC(CC(C4)C1)C3)CS(=O)(=O)C2	Pf apPOL inh 77.5
COc1ccc(NC(=O)C2CC(=O)NC(Nc3nc(C)c4ccccc4n3)=N2)cc1 (configuration not stated)	none
COc1ccc(-n2nc(C(=O)NCC(=O)Nc3ccc(F)cc3)c3ccccc3c2=O)c(OC)c1	mHTT CaM bind 88
COc1ccc(OCC(=O)Nc2ccc(S(=O)(=O)Nc3ccc(F)cc3)cc2)cc1	none
Fc1cnc(Nc2ccccc2)nc1N1CCOCC1	none
O=C(Nc1ccc(F)cc1)N1CCC2(CC1)Nc1cc(F)ccc1-n1cccc12	none
COc1cc(OC)c(NC(=O)c2ccc(OC)c([N+](=O)[O-])c2)cc1Cl	none
CC(C)(C)c1ccc(O)c(N=C/C=C/c2ccc([N+](=O)[O-])cc2)c1	none
Oc1ccc(-c2csc(Nc3ncccn3)n2)c(O)c1	none
Cn1nc(C(=O)NCc2ccc(F)cc2)c2c1CCN(C(=O)COc1ccc(F)cc1)C2	mHTT CaM bind 81
C=CCSc1nnc2c(n1)OC(c1ccc(F)cc1)N(C(C)=O)c1ccccc1-2 (configuration not stated)	none
CCCc1ccc(Oc2c(C(F)(F)F)oc3cc(O)ccc3c2=O)cc1	none
O=[N+]([O-])c1ccc(COc2ccc(-c3[nH]ncc3-c3nc4ccccc4s3)c(O)c2)cc1	mHTT CaM bind 100
Oc1c(C=NCc2ccccc2)[nH]c2ccc(Br)c(Cl)c12	none
COc1ccc(N2CCN(C(=O)c3ccc(SCc4cccnc4)c([N+](=O)[O-])c3)CC2)cc1	none
Cc1cc2n(n1)CCCN2C(=O)CCC(=O)N1CCN(c2ccccn2)CC1	none
Clc1ccc(CSc2ncc3ccccn23)cc1	none (no result: mHTT CaM bind)
